The panel holds about 83,000 compounds, 20% with a hit somewhere; the sample as a whole holds those more often.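 Percent growth is the endpoint: 0 to 100 indicates growth inhibition (40 means 60% inhibition), 0 means no net growth, and negative values indicate cell death.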 Unmarked numbers belong to inactive results. Active and inactive are the calls of the source. How the source made its calls: active means growth percent below 10; inactive means the rest.

In PubChem BioAssay (NCI) one finds growth data, which are given here for 14 molecules.

The test concerns SNB-75 CNS. As to the kind of experiment: NCI-60 one-dose screen, 48 h (100 = growth as untreated, 0 = no growth, -100 = all killed). As to conditions: 10 µM unless noted.
On to `Cn1ccc2c(c1=O)C(=O)c1nccc3c1c-2nc1ccccc13`, for which the growth is 60.2%.
Under `COC1=CC(=O)C[C@@H](C)[C@]12Oc1c(Cl)c(OC)cc(OC)c1C2=O` stands 67.8%; under `O=C1CCc2c(sc3[nH]c(=S)n(-c4ccc(OC(F)(F)F)cc4)c(=O)c23)C1`, 27.4%.
Regarding `COc1cc(C(=O)/C=C/c2c(-c3ccc(F)cc3)nc3sc(C)cn23)cc(OC)c1OC`, the growth is 50.1%.
To `Cc1nn(-c2ccccc2)c(Oc2ccc(Cl)cc2)c1/C=N\N=c1/sc2ccccc2n1C` belongs 74.4%; to `COC(=O)c1ccc(C2Nc3ccc(S(=O)(=O)Nc4ccc(C)c(C)c4)cc3C3OCCC23)cc1` (centres undefined), 79.1%.
To `CCCCCCCCn1ccc2cc(NC(=O)Cn3cc(CN4CCCC4)nn3)ccc21` belongs 96.6%; to `O=S(=O)(Nc1cccc(Cl)c1)c1ccc(-c2cnc(C3CC3)o2)cc1`, -25.8% (active).
With `COc1ccc(-c2nc(SC(C)C)nc(NNC(N)=S)c2C#N)cc1`, the growth is 32.3%.
Under `Cc1cc(NCc2cc(Nc3ccnc4cc(Cl)ccc34)ccc2F)nc(N2CCN(C)CC2)n1` stands -50.9% (active).
For the molecule `Cc1ccc2nc(C)c(-c3nnc(SCc4ccc(C#N)cc4)o3)n2c1`, the growth is 77.7%.
Consider `CCN1C(=O)N(CC)C2Nn3c(s/c(=C\c4ccc(Cl)cc4Cl)c3=O)=NC21` (centres undefined), for which the growth was 42.6%.
Under `C[n+]1cc2cc(C(N)=O)[nH]c3c(=N)c(Cl)c(N)c1c23` stands 86.3%; under `CCc1ccccc1-n1c(-c2ccc(Cl)cc2)cc(-c2ccc(Cl)cc2)c(C#N)c1=O`, 98.6%.
